{
  "source": "PubChem BioAssay (Tox21)",
  "note": "Values joined by “and” are separate entries in the source; they are usually repeats but may differ in a detail not shown here. Equal values may be shown once. Results filed as inconclusive are left out. Where a call stands in place of a potency, no number is given. A structure can be active in one record and inactive in another. Active and inactive are the calls of the source. Calls come from the whole dose curve; as a rule, active = well fitted curve in the direction sought with a large enough effect in the repeat runs; inconclusive = weak or mixed curves; inactive = no such curve, though single readings can be large; an effect the other way counts as inactive or inconclusive.",
  "data": [
    {"test": "A CellTox Green Cytotoxicity Assay to monitor cytotoxicity in HEK293 cells - 8 hour (AID 1224884); note: nearly all actives have a fitted effect of over 35% in size; note: potency is the fitted concentration of half-maximal effect", "conditions": "CellTox Green fluorescence; series mostly up to 76.8 µM", "outline": "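Read-out: fluorescence of a cell-impermeant cyanine dye staining DNA of dead cells, proportional to cytotoxicity. HEK293, 600 cells/well with reagent, compound (23 nL DMSO) added after 5 h; reads at 0, 8, 16, 24, 32, 40 h.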", "values": [
      {"smiles": "[N-]=[N+]=CC(=O)OC[C@H](N)C(=O)O", "Potency": "inactive"},
      {"smiles": "CCOP(=S)(OCC)Oc1ccc([N+](=O)[O-])cc1", "Potency": "inactive"},
      {"smiles": "Cl[C@H]1OCCO[C@@H]1Cl", "Potency": "inactive"},
      {"smiles": "Nc1ccc(N)cc1", "Potency": "inactive"},
      {"smiles": "CCCCCCCCCCCCCCCCCC(=O)O", "Potency": "inactive"},
      {"smiles": "O=C(O)CCCc1ccc(N(CCCl)CCCl)cc1", "Potency": "inactive"},
      {"smiles": "OC[C@@H](O)[C@H]1O[C@@H]2O[C@H](C(Cl)(Cl)Cl)O[C@@H]2[C@H]1O", "Potency": "inactive"},
      {"smiles": "CC(C)c1cccc(C(C)C)c1O", "Potency": "inactive and 43.6 µM (active)"},
      {"smiles": "CC(C)CCCCCCOC(=O)c1ccccc1C(=O)OCCCCCCC(C)C", "Potency": "inactive"},
      {"smiles": "O=P1(NCCCl)OCCCN1CCCl", "note": "(configuration not stated)", "Potency": "inactive"},
      {"smiles": "CNC(=O)O/N=C(\\SC)C(=O)N(C)C", "Potency": "inactive"},
      {"smiles": "O=C(O)Cc1ccccc1", "Potency": "inactive"},
      {"smiles": "N#Cc1cccc(C#N)c1", "Potency": "inactive"},
      {"smiles": "Oc1c(Br)cc(Br)cc1Br", "Potency": "inactive"},
      {"smiles": "c1ccc2c(c1)CCCC2", "Potency": "inactive"},
      {"smiles": "O=[N+]([O-])c1ccc(Cl)cc1", "Potency": "inactive"},
      {"smiles": "C/C=C/c1ccc2c(c1)OCO2", "Potency": "inactive"},
      {"smiles": "CN(C)C(=O)C(c1ccccc1)c1ccccc1", "Potency": "inactive"},
      {"smiles": "CC12CC1(C)C(=O)N(c1cc(Cl)cc(Cl)c1)C2=O", "note": "(configuration not stated)", "Potency": "inactive"},
      {"smiles": "Cc1ccccc1N", "Potency": "inactive"},
      {"smiles": "Clc1cnc(Oc2ccc(Oc3ncc(Cl)cc3Cl)cc2)c(Cl)c1", "Potency": "inactive and 34.7 µM (active)"},
      {"smiles": "CC(=O)/C=C/c1ccccc1", "Potency": "inactive"},
      {"smiles": "CC(=O)C1CCOC1=O", "note": "(configuration not stated)", "Potency": "inactive"},
      {"smiles": "Cc1ccc(N=C=O)cc1N=C=O", "Potency": "inactive"},
      {"smiles": "C=CC(=O)OCCCCCC(C)C", "Potency": "inactive"},
      {"smiles": "COC(=O)Nc1cccc(OC(=O)Nc2cccc(C)c2)c1", "Potency": "inactive"},
      {"smiles": "O=S(=O)(O)OOS(=O)(=O)O", "Potency": "inactive"},
      {"smiles": "Cc1ccc(N)cc1", "Potency": "inactive"},
      {"smiles": "CC[N+](=O)[O-]", "Potency": "inactive"},
      {"smiles": "CN1C(=O)CCS(=O)(=O)C1c1ccc(Cl)cc1", "note": "(configuration not stated)", "Potency": "inactive"},
      {"smiles": "C=CC(=O)OCC(CC)CCCC", "note": "(configuration not stated)", "Potency": "inactive"}
    ]},
    {"test": "qHTS RealTime-Glo MT Cell Viability Assay in HepG2 cells - 16 hour (AID 1224885); note: nearly all actives have a fitted effect of over 50% in size", "conditions": "RealTime-Glo luminescence; series mostly up to 76.8 µM", "outline": "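qHTS, HepG2, 600 cells/well, RealTime-Glo (NanoLuc + prosubstrate) added with cells; 5 h preincubation; DMSO compound addition; 37 C; luminescence at 0/8/16/24/32/40 h.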", "values": [
      {"smiles": "[N-]=[N+]=CC(=O)OC[C@H](N)C(=O)O", "outcome": "inactive"},
      {"smiles": "CCOP(=S)(OCC)Oc1ccc([N+](=O)[O-])cc1", "outcome": "inactive"},
      {"smiles": "Cl[C@H]1OCCO[C@@H]1Cl", "outcome": "inactive"},
      {"smiles": "Nc1ccc(N)cc1", "outcome": "inactive"},
      {"smiles": "CCCCCCCCCCCCCCCCCC(=O)O", "outcome": "inactive"},
      {"smiles": "O=C(O)CCCc1ccc(N(CCCl)CCCl)cc1", "outcome": "inactive"},
      {"smiles": "OC[C@@H](O)[C@H]1O[C@@H]2O[C@H](C(Cl)(Cl)Cl)O[C@@H]2[C@H]1O", "outcome": "inactive"},
      {"smiles": "CC(C)c1cccc(C(C)C)c1O", "outcome": "inactive"},
      {"smiles": "CC(C)CCCCCCOC(=O)c1ccccc1C(=O)OCCCCCCC(C)C", "outcome": "inactive"},
      {"smiles": "O=P1(NCCCl)OCCCN1CCCl", "note": "(configuration not stated)", "outcome": "inactive"},
      {"smiles": "CNC(=O)O/N=C(\\SC)C(=O)N(C)C", "outcome": "inactive"},
      {"smiles": "O=C(O)Cc1ccccc1", "outcome": "inactive"},
      {"smiles": "N#Cc1cccc(C#N)c1", "outcome": "inactive"},
      {"smiles": "Oc1c(Br)cc(Br)cc1Br", "outcome": "inactive"},
      {"smiles": "c1ccc2c(c1)CCCC2", "outcome": "inactive"},
      {"smiles": "O=[N+]([O-])c1ccc(Cl)cc1", "outcome": "inactive"},
      {"smiles": "C/C=C/c1ccc2c(c1)OCO2", "outcome": "inactive"},
      {"smiles": "CN(C)C(=O)C(c1ccccc1)c1ccccc1", "outcome": "inactive"},
      {"smiles": "CC12CC1(C)C(=O)N(c1cc(Cl)cc(Cl)c1)C2=O", "note": "(configuration not stated)", "outcome": "inactive"},
      {"smiles": "Cc1ccccc1N", "outcome": "inactive"},
      {"smiles": "Clc1cnc(Oc2ccc(Oc3ncc(Cl)cc3Cl)cc2)c(Cl)c1", "outcome": "inactive"},
      {"smiles": "CC(=O)/C=C/c1ccccc1", "outcome": "inactive"},
      {"smiles": "CC(=O)C1CCOC1=O", "note": "(configuration not stated)", "outcome": "inactive"},
      {"smiles": "Cc1ccc(N=C=O)cc1N=C=O", "outcome": "inactive"},
      {"smiles": "C=CC(=O)OCCCCCC(C)C", "outcome": "inactive"},
      {"smiles": "COC(=O)Nc1cccc(OC(=O)Nc2cccc(C)c2)c1", "outcome": "inactive"},
      {"smiles": "O=S(=O)(O)OOS(=O)(=O)O", "outcome": "inactive"},
      {"smiles": "Cc1ccc(N)cc1", "outcome": "inactive"},
      {"smiles": "CC[N+](=O)[O-]", "outcome": "inactive"},
      {"smiles": "CN1C(=O)CCS(=O)(=O)C1c1ccc(Cl)cc1", "note": "(configuration not stated)", "outcome": "inactive"},
      {"smiles": "C=CC(=O)OCC(CC)CCCC", "note": "(configuration not stated)", "outcome": "inactive"}
    ]}
  ]
}
